# Source: PubChem BioAssay
# Only some compounds are listed: those with a hit (about 7.4% of all), similar ones and a draw of the others.
# Rab9 prom act = activates the Rab9 promoter | Huh7 Rab9 promoter-luciferase reporter, luminescence, 24 h | Potency, µM (highest dose often 9.22 µM), without a hit: at the highest dose activation, negative = inhibition, actives largely listed as activators | hit rate 2.8% among 320,000; note: % of control where 0% means no effect; nearly all actives have a fitted effect of over 60% in size
#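 Quantitative HTS format; Huh7 Rab9-luciferase reporter cells (1500/well) receive compound 2 h post-plating, incubate 24 h at 37 °C, then get luciferase reagent for 10 min before luminescence reading.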
# ELG1 genotoxic = inducers of genotoxicity in HEK293T ELG1-luciferase cells; Potency, µM (highest dose often 46 µM), for the others: at the highest dose activity change, positive = activation, hits mostly activators; HEK293T ELG1-luciferase reporter, luminescence, 16 h; hit rate 1.3% among 330,000; note: % of control where 0% means no effect; nearly all actives have a fitted effect of over 60% in size
#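 Screening used a luciferase reporter fused to human ELG1 in HEK293T cells. Luminescence was read on a CCD plate imager after 16 hr exposure and 30 min ONE-Glo incubation.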
# SMN2 splice enh = enhancers of SMN2 splice variant expression. HEK293 SMN2-luciferase splicing reporter, luminescence, 30-36 h. Potency, µM (top dose mostly 46.1 µM), inactives show at the top dose activity change, positive = activation, usual class: activators. hit rate 2.8% among 210,000. AID 1458; note: % of control where 0% means no effect; nearly all actives have a fitted effect of over 55% in size
#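 HEK293 cells carry an SMN2 […]–luciferase reporter in which exon 7 inclusion puts luciferase in frame. Cells were plated 10-12 h before compound addition, then incubated 30-36 h at 37C. ONE-Glo luminescence was read; sodium butyrate at 4.5 mM final served as control.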
# FLuc modulator = counter-screen for miR-21 project: firefly luciferase inhibitors or activators. AID 588342. Potency, µM (top dose mostly 57.5 µM), without a hit: at the highest dose activity change, negative = inhibition, hits mostly inhibitors. hit rate 6.9% among 360,000. P08659. purified FLuc, Km substrates, luminescence inhibition;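 note: plate controls were vehicle for no effect and reference inhibitor for full effect; nearly all actives have a fitted effect of over 55% in size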
# Target sequence (P08659 whole entry, looked up): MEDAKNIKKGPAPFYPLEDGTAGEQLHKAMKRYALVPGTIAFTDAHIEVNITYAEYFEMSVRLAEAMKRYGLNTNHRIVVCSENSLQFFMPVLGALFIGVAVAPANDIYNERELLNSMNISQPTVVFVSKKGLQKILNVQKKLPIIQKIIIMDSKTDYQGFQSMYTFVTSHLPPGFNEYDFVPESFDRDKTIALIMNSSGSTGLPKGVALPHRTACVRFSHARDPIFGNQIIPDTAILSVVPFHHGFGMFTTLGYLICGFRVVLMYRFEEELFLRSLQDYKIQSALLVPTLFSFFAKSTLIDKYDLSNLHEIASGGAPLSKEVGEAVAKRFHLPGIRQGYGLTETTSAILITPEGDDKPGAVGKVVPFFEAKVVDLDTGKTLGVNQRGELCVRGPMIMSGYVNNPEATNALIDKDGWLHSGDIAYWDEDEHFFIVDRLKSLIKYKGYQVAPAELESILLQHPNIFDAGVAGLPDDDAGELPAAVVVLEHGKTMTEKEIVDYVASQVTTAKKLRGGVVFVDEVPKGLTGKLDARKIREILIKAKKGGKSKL
#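 Biochemical qHTS of compounds, final roughly 60 µM downward over six points, against 10 nM purified firefly luciferase using Km concentrations of substrates (10 uM D-luciferin, 10 uM ATP) in Tris acetate pH 7.5 buffer; luminescence output.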
# Luc counter = Kinase-Glo luciferase inhibition (counter-screen) | hit rate 0.28% among 200,000 | Kinase-Glo luciferase, ATP luminescence, 8 min | Q27757 | Potency, µM (top dose mostly 38.3 µM), for inactives: top-dose activity change, negative = inhibition, most hits filed as inhibitors; note: % is set by controls: 0 for no effect and ±100 for the full control effect; nearly all actives have a fitted effect of over 60% in size
#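 Compound is pinned into ATP-containing buffer (10 uM ATP, imidazole pH 7.2, 7 mM MgCl2). Kinase-Glo luciferase reagent is then added. Light output is recorded following an 8-min room-temperature incubation.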
# NPC1 promoter act = NPC1 promoter activation; Potency, µM (titrated, usually from 9.22 µM), without a hit: top-dose activation, most hits filed as activators; hit rate 2.4% among 320,000; Huh7 NPC1 promoter luciferase reporter, 24 h; note: % of control where 0% means no effect; nearly all actives have a fitted effect of over 60% in size
#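 NPC1 promoter–luciferase Huh7 cells; 24 h compound; luminescence.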
# * marks the source's active call; other numbers are inactive results; u = inconclusive; x = no result given; [ ] = dose if it differs, or a comment. Calls come from the whole dose curve; as a rule, active = well fitted curve in the direction sought with a large enough effect; inconclusive = small, poorly fitted or top-dose-only effect, or another doubt; inactive = no such curve, though single readings can be large; an effect the other way counts as inactive or inconclusive. Potency is the fitted concentration of half-maximal effect.
SMILES,Rab9 prom act,ELG1 genotoxic,SMN2 splice enh,FLuc modulator,Luc counter,NPC1 promoter act
CC(=O)c1cccc(NC(=O)CCCSc2ccccc2)c1,-3%,0%,x,u,x,0%
CC1CC(C)CN(S(=O)(=O)c2ccc(C(=O)N3CCOCC3)cc2)C1 (stereo not drawn),7%,0%,x,1%,x,0%
O=C(N/N=C/c1cccs1)c1ccc2c(c1)OCO2,1.3µM*,9.2µM*,13µM*,2.7µM*,-10%,2.5µM*
Cc1ccccc1Cn1c(CN2CCC(C(=O)NCc3cccnc3)CC2)cc2ccccc21,x,x,x,2%,x,x
COc1ccc(OC)c(CCNC(=O)c2cc3cccc4c3n2CC(C)S4)c1 (stereo not drawn),x,x,x,2%,x,x
COc1ccc(NC(=S)N2CCC(C(=O)c3ccc(OC)cc3)CC2)cc1,0%,-12%,x,12µM*,x,-1%
Cc1cc(C)c2nc(SCC(=O)N3CC(=O)Nc4ccccc43)c(C#N)cc2c1,-31%,12%,-58%,12µM*,-6%,-19%
CCOC(=O)/C(C#N)=C\c1c(OCC)n(CC)c2ccccc12,1%,-5%,-15%,3%,4%,1%
Cc1c(NCc2nc3ccccc3[nH]2)c(=O)n(-c2ccccc2)n1C,4%,2%,-7%,15µM*,-7%,-6%
O=C(N/N=C/c1ccc([N+](=O)[O-])o1)c1ccc2c(c1)OCO2,13%,-4%,x,u,x,-11%
Cc1ccc(-n2ncc3c(Nc4ccc(Oc5ccccc5)cc4)ncnc32)cc1,x,x,x,-6%,x,x
COc1ccc(-c2[nH]ncc2CN2CCCO2)cc1F,2%,3%,x,0%,2%,-4%
COc1cc(C2Nc3cc(Cl)c(S(N)(=O)=O)cc3S(=O)(=O)N2)cc(OC)c1OC (stereo not drawn),-5%,2%,-12%,2%,0%,-1%
Cc1ccc(NC(=O)N/C=C/c2ccco2)cc1,2.8µM*,u,14µM*,u,3%,2.8µM*
CCC(C)NC(=O)c1ccc2c(=O)n3c(nc2c1)CCCCC3 (stereo not drawn),x,x,-5%,-4%,x,x
O=C(NNC(=O)c1cc(-c2cccnc2)nc2ccccc12)Nc1ccc(Cl)cc1,26%,-8%,-3%,24µM*,0%,13%
NC(=O)COc1ccc(/C=N\NC(=O)CC(=O)NCCc2ccccc2)cc1,-7%[1.84 µM],-2%,x,-2%,x,-3%
c1ccc(COc2ccc(OCCCCN3CCCC3)cc2)cc1,2.5µM*,u,x,12µM*,x,2.2µM*
NC(=O)c1ccccc1NC(=O)/C=C/C(=O)O,1%,2%,-27%,6%,7%,-2%
c1ccc2oc(NC3=NCN(C4CCCCC4)CN3)nc2c1,u,u,x,u,x,2.5µM*
O=C(COc1ccccc1)Nc1nc(-c2cccs2)cs1,-1%,7%,-10%,u,0%,7%
O=C(O)c1cc(N/N=C/c2ccc3c(c2)OCCO3)ccc1Cl,u,0.29µM*,0.32µM*,1.1µM*,-2%,u
CCOc1ccc(-c2cn(-c3ccc(C)cc3)c(SCC(=O)Nc3ccc(C)cc3)n2)cc1,x,x,x,-5%,x,x
CC1=CC(C)=Nc2ccc(C)cc2N1,9%,7.1µM*,1%,15µM*,-2%,8%
COc1cccc(-c2cc(C(=O)NCc3ccccc3)[nH]n2)c1,x,x,x,21µM*,x,x
SMILES,Rab9 prom act,ELG1 genotoxic,SMN2 splice enh,FLuc modulator,Luc counter,NPC1 promoter act
N#CC1=C2C=Cc3ccccc3N2CCCC1=O,2.8µM*,u,23%,11µM*,-15%,2.2µM*
CN(C)S(=O)(=O)c1cccc(NC(=S)NC(=O)c2ccco2)c1,3.5µM*,11%,x,u,x,u
COc1ccc(NC2=Nc3cccc4cccc2c34)cc1OC,-2%,-3%,-9%,u,-1%,6%
c1ccc(Cn2c(-c3ccco3)nc3nc4ccccc4nc32)cc1,3.2µM*,u,16µM*,2.7µM*,u,3.5µM*
Cc1ccccc1-c1nc2sc3c(c2c(=O)o1)CCC3,4%,3%,33%,2.4µM*,-17%,-2%
COc1cc(NC(=O)c2cc3ccccc3o2)ccc1NC(=O)c1ccco1,-10%,-2%,x,-2%,x,-5%
CCN(CC)S(=O)(=O)c1ccc(NC(=O)c2cccc3c2C(=O)N(CCOC)C3)cc1,1%,11%,2%,3%,1%,0%
Cc1ccc(CNC(=O)C2(S(=O)(=O)c3ccccc3)CC=CC2)cc1,4µM*,u,x,15µM*,x,4µM*
N#Cc1ccc(-c2ccccc2)nc1SCC(=O)c1cccc(Cl)c1,2%,3%,-3%,3%,-5%,-1%
Cn1c(Cl)c(/C=N/OC(=O)c2ccccc2Cl)c2ccccc21,-1%,-2%,-1%,6.7µM*,3%,2%
CCCOc1ccc(N/C=C/C(=O)c2ccc(OC)c(OC)c2)cc1,0%,1%,x,u,x,-5%
COc1ccc2nc(C)cc(N/N=C/c3ccc(F)cc3)c2c1,-12%,-17%,x,17µM*,x,-39%
COc1cc(O)oc1C=Nc1ccc(C(=O)O)cc1,-2%,5%,0%,-9%,13µM*,-1%
O=[N+]([O-])CC(=Nc1ccc(Cl)cc1)N/N=C\c1oc(O)c2ccccc12,u,11%,10%,12µM*,-3%,u
CCc1cc2cc(C(=O)Nc3ccccc3F)sc2s1,1.8µM*,1.2µM*,u,0.76µM*,-13%,2.2µM*
Cc1ccc2nc(-c3ccc(N4C(=O)CC(N5CCCC(C)C5)C4=O)cc3)sc2c1 (stereo not drawn),x,x,17%,15µM*,2%,x
O=C(CN1C(=O)/C(=C/c2ccc(C(F)(F)F)cc2)Sc2ccccc21)NCCCN1CCOCC1,-1%,1%[9.26 µM],x,u,x,-4%
COc1ccc(OC)c(S(=O)(=O)N2CCC(C(=O)NCc3ccc4c(c3)OCO4)CC2)c1,-3%[1.84 µM],-9%,x,0%,x,-2%
CC(=O)N1CCN(C(=O)C(Cc2c[nH]c3ccccc23)NC(=O)c2ccccc2Cl)CC1 (stereo not drawn),-9%,-1%,x,-13%,x,3%
Cc1[nH]c2ccccc2c1/C=N/NC(=O)c1cc(-c2ccccc2)n[nH]1,-3%,-11%,x,24µM*,x,-12%
O=C(NC(=S)Nc1ccc(NC(=O)c2ccccc2)cc1)c1ccc(F)cc1,2%,10%,x,1%,x,20%
O=C(Nc1sc2c(c1C(=O)O)CCCCC2)c1ccccc1F,4µM*,-7%,5.6µM*,11µM*,-5%,3.2µM*
Cc1ccc(NC(=O)c2c(Cl)nc3ccccn23)cc1,u,u,13µM*,11µM*,-1%,19%
O=C(COC(=O)c1c2c(nc3ccccc13)CCN(Cc1ccccc1)C2)Nc1c(F)cccc1F,-7%,-7%,-23%,u,2%,-4%
CN(C)c1ccc(/C=C/c2ccc3ccccc3[n+]2C)cc1,-47%,10%,-74%,u,u,-35%
